An excerpt weighted towards active compounds, which were near 4.1% of everything screened.
Shn3 3UTR inh – reduction of Shn3 3'UTR firefly luciferase signal, primary screen, Schnurri-3 inhibitor project, cell-based, Clone20 osteoblasts, set 2 | Clone20 osteoblast Shn3 3'UTR firefly luciferase, 24 h | inhibition, % at 12.5 µM | actives 0.52% (n = 360,000) | AID 588674, 2011;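 active = mean inhibition of at least 75% with every replicate also reaching 75%; inconclusive = mean inhibition at least 75% but some replicate below; inactive = mean inhibition below 75%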;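 note: 0% = median of neutral control wells and 100% = pilot-screen positive control compound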
MITF TRPM1 inh – inhibitors of MITF-dependent TRPM1 promoter reporter, primary screen, cell-based, SK-MEL-5, single point, luciferase; SK-MEL-5 TRPM1 promoter luciferase, 24 h; inhibition, % at 12.5 µM; actives 0.83% (n = 330,000);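 active = mean inhibition across replicates of 60% or more, whatever share of single replicates reaches that level; inconclusive = some that reach 60%, reason not given; inactive = mean inhibition across replicates below 60%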
TWEAK-Fn14 inh – inhibitors of TWEAK-Fn14 signaling, primary screen, luciferase reporter cells, uHTS | inhibition, % at 10 µM | TWEAK-stimulated Fn14 reporter cells, luciferase luminescence, 8 h | actives 2% (n = 360,000); in the data active = inhibition above about 50%
Peg3 promoter – Peg3 promoter-driven luciferase inhibitors, primary screen, cell-based, HeLa, luciferase luminescence | actives 1.7% (n = 360,000) | HeLa PEG-Prom luciferase reporter, overnight | inhibition, % at 20 µM | AID 588405, 2011;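 active = inhibition of at least 50% at 20 µM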
EBV LMP1 NFkB – EBV LMP1-driven NF-kappaB luciferase reporter inhibitors, primary screen, cell-based, luminescence, single point; LMP1-induced NF-kappaB luciferase reporter cells; inhibition, % at 12.5 µM; actives 0.69% (n = 350,000); in the data active = inhibition above about 41%; inconclusive = no clear call, values can overlap the other calls;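 note: 0% = neutral control wells and 100% = reference inhibitor control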
TROY signal inh – inhibitors of TROY-driven NF-kB signaling, primary screen, Q293 LMP1-TROYcd cells, NF-kB luciferase, uHTS; Q293 LMP1-TROYcd NF-kB luciferase reporter, 4 h; inhibition, % at 10 µM; actives 0.98% (n = 360,000); AID 1347056, 2019;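 active = compounds whose plate-normalised and pattern-corrected inhibition of the luciferase reporter signal at the single screening dose is 50% or more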
* marks the source's active call; other numbers are inactive results.

Screening Fc1ccc(C(OCCN2CCN(CCCc3ccccc3)CC2)c2ccc(F)cc2)cc1 returned Shn3 3UTR inh 87.3*, MITF TRPM1 inh 41.9, TWEAK-Fn14 inh 28.6, Peg3 promoter 67.3*, EBV LMP1 NFkB 29.6 and TROY signal inh -1.5.
CCOC(=O)c1c(C)n(Cc2ccc3c(c2)OCO3)c2ccc(O)cc12 was read as Shn3 3UTR inh -13.4, MITF TRPM1 inh -32.2, TWEAK-Fn14 inh 13.4, Peg3 promoter -127.2, EBV LMP1 NFkB -9.3 and TROY signal inh -1.0.
Screening CCOC(=O)[C@]12Cc3cc4ccccc4cc3[C@H]1N(Cc1ccccc1)C(=O)c1ccccc12 returned TWEAK-Fn14 inh 68.3* and TROY signal inh 30.7.
CC1OC(OC2C(O)CC(OC3C(O)CC(OC4CCC5(C)C(CCC6C5CCC5(C)C(C7=CC(=O)OC7)C(O)CC65O)C4)OC3C)OC2C)CC(O)C1O (configuration not stated) was read as Shn3 3UTR inh 2.0, MITF TRPM1 inh 70.3*, TWEAK-Fn14 inh 81.2*, Peg3 promoter 107.3*, EBV LMP1 NFkB 62.0* and TROY signal inh 48.5.
Cc1cc(Br)cn2c(CC(=O)N3CCCCC3)c(-c3ccc(F)cc3)nc12 was read as TWEAK-Fn14 inh -8.0 and TROY signal inh 5.3.
NC(Cc1ccccc1)c1nn[nH]n1 (configuration not stated) was read as Shn3 3UTR inh -4.6, MITF TRPM1 inh 7.2, TWEAK-Fn14 inh -5.4, Peg3 promoter -3.7, EBV LMP1 NFkB 2.8 and TROY signal inh -6.0.
For CN1CCC(N(C)c2nc(-c3ccc([N+](=O)[O-])cc3)nc3ccccc23)CC1 the results were Shn3 3UTR inh -71.7, MITF TRPM1 inh inconclusive, TWEAK-Fn14 inh -55.6, Peg3 promoter 108.2*, EBV LMP1 NFkB -117.6 and TROY signal inh -45.6.
For CN(C)C(=O)Oc1ccc(OCc2nc3ccccc3[nH]2)cc1 the results were Shn3 3UTR inh 14.6, MITF TRPM1 inh 2.8, TWEAK-Fn14 inh 68.4*, Peg3 promoter 16.9, EBV LMP1 NFkB 31.4 and TROY signal inh 24.2.
`N#CC1c2ccccc2-n2nncc2CN1Cc1cc(Cl)cc(Cl)c1` (configuration not stated) gave Shn3 3UTR inh 80.6, MITF TRPM1 inh 97.5*, TWEAK-Fn14 inh 107.1*, Peg3 promoter 95.9*, EBV LMP1 NFkB 62.4* and TROY signal inh 90.6*.
Screening O=C1CNC(c2ccccc2Cl)c2cc(Br)ccc2N1 (configuration not stated) returned Shn3 3UTR inh -21.0, MITF TRPM1 inh 5.2, TWEAK-Fn14 inh 30.5, Peg3 promoter 1.9, EBV LMP1 NFkB 5.8 and TROY signal inh 1.8.
COc1ccc(CN2Cc3cnnn3-c3ccccc3C2c2ccccc2)cc1 (configuration not stated) was read as Shn3 3UTR inh 0.2, MITF TRPM1 inh 0.7, TWEAK-Fn14 inh -18.4, Peg3 promoter 39.3, EBV LMP1 NFkB -11.3 and TROY signal inh 8.4.
Screening CCCCCc1nc2c(c(=O)c3ccccc3n2C)c(=O)n1C1CCCCCC1 returned Shn3 3UTR inh 90.1*, MITF TRPM1 inh 7.8, TWEAK-Fn14 inh 43.8, Peg3 promoter 71.9*, EBV LMP1 NFkB 0.9 and TROY signal inh 88.9*.
`O=c1[nH]c(=O)n(-c2ccccc2F)c(O)c1/C=C1\C=Nc2ccccc21` gave Shn3 3UTR inh 37.8, MITF TRPM1 inh 22.7, TWEAK-Fn14 inh 54.2*, Peg3 promoter 34.8, EBV LMP1 NFkB -0.1 and TROY signal inh 1.9.
For O=c1[nH]c(=S)n(Cc2ccc(F)cc2)c(O)c1/C=N/N1CCCCCC1 the results were Shn3 3UTR inh 2.9, MITF TRPM1 inh 1.9, TWEAK-Fn14 inh 6.3, Peg3 promoter -1.4, EBV LMP1 NFkB 13.9 and TROY signal inh -11.3.
For CC1CC(C)CC(C)C(O)C(C#N)=CC=CCC(C2CCCC2C(=O)O)OC(=O)CC(O)C(C)C1 (configuration not stated) the results were Shn3 3UTR inh 97.4*, MITF TRPM1 inh 91.6*, TWEAK-Fn14 inh 100.0*, Peg3 promoter 50.8*, EBV LMP1 NFkB inconclusive and TROY signal inh 81.5*.
`COc1cc2c(cc1O)C[C@H]1c3c(cc(O)c(OC)c3-2)CCN1C` gave Shn3 3UTR inh 24.0, MITF TRPM1 inh 13.5, TWEAK-Fn14 inh -14.4, Peg3 promoter 9.6, EBV LMP1 NFkB 8.4 and TROY signal inh -14.0.
`Cn1ncnc2c(=O)n(C)c(=O)nc1-2` gave Shn3 3UTR inh 96.6*, MITF TRPM1 inh 103.0*, TWEAK-Fn14 inh 106.1*, Peg3 promoter 104.8*, EBV LMP1 NFkB 90.4* and TROY signal inh 87.9*.
CC(C)(C)C(=O)N1Cc2cc(-c3cccc(F)c3)ccc2-n2nncc2C1 was read as Shn3 3UTR inh -10.3, TWEAK-Fn14 inh -18.8, Peg3 promoter 9.8 and TROY signal inh 1.6.
COC(=O)[C@@H]1[C@@H](C(=O)OC)C2(c3ccccc3-c3ccccc32)N(c2ccc(Cl)cc2)N1C#N was read as Shn3 3UTR inh 79.2, MITF TRPM1 inh 93.0*, TWEAK-Fn14 inh 26.1, Peg3 promoter 106.9*, EBV LMP1 NFkB 29.8 and TROY signal inh 83.8*.
`O=C(O)c1ccc(N=Cc2c(O)[nH]c(=O)[nH]c2=O)cc1` gave Shn3 3UTR inh -2.5, MITF TRPM1 inh -6.5, TWEAK-Fn14 inh 5.5, Peg3 promoter 0.6, EBV LMP1 NFkB -9.9 and TROY signal inh 10.5.
Screening COc1ccc(OC)c(-n2c(O)c(C=Nc3c(C)n(C)n(-c4ccccc4)c3=O)c(=O)[nH]c2=O)c1 returned Shn3 3UTR inh 23.3, MITF TRPM1 inh -1.9, TWEAK-Fn14 inh -15.8, Peg3 promoter -1.6, EBV LMP1 NFkB 11.9 and TROY signal inh 4.3.
CC12CCC3C(CCC4(O)CC(O)CCC34C=O)C1(O)CCC2C1=CC(=O)OC1 (configuration not stated) was read as Shn3 3UTR inh -20.6, MITF TRPM1 inh 81.8*, TWEAK-Fn14 inh 71.2*, Peg3 promoter 103.8*, EBV LMP1 NFkB inconclusive and TROY signal inh 46.4.
Screening CCOC(=O)[C@]12Cc3cc(Cl)ccc3[C@H]1N(Cc1ccccc1)C(=O)c1cc(OC)ccc12 returned TWEAK-Fn14 inh 52.4* and TROY signal inh 28.9.

Assay outcomes (PubChem)
